Reference: PubChem BioAssay (NCI)
Compounds without any hit were thinned out: in the full panel of roughly 83,000, 20% have a hit.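 Values shown are percent growth following 48 h exposure of cells in 96-well plates to a single concentration of compound; below 10 was considered active.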 Calls of active or inactive are those of the source.

Legend:
Assay in all cases: NCI-60 one-dose screen, 48 h (100 = growth as untreated, 0 = no growth, -100 = all killed)
Settings in all cases: 10 µM unless noted
SR leukemia = test system: SR leukemia
RPMI-8226 leukemia = test system: RPMI-8226 leukemia
OVCAR-8 ovarian = test system: OVCAR-8 ovarian
OVCAR-5 ovarian = test system: OVCAR-5 ovarian
OVCAR-4 ovarian = test system: OVCAR-4 ovarian
SK-OV-3 ovarian = test system: SK-OV-3 ovarian
IGROV1 ovarian = test system: IGROV1 ovarian
OVCAR-3 ovarian = test system: OVCAR-3 ovarian
HS 578T breast = test system: HS 578T breast
NCI/ADR-RES ovarian = test system: NCI/ADR-RES ovarian
T-47D breast = test system: T-47D breast
MDA-MB-435 melanoma = test system: MDA-MB-435 melanoma
SW-620 colon = test system: SW-620 colon
MCF7 breast = test system: MCF7 breast
HCT-116 colon = test system: HCT-116 colon
HCC-2998 colon = test system: HCC-2998 colon
KM12 colon = test system: KM12 colon
BT-549 breast = test system: BT-549 breast

Measured: growth

COc1ccc(/C(C)=N/NC(=O)CSc2nc3ccccc3c(=O)n2Cc2ccc(S(N)(=O)=O)cc2)c(OC)c1
inactive: SR leukemia 95.6% | RPMI-8226 leukemia 116% | OVCAR-8 ovarian 100% | OVCAR-5 ovarian 99% | OVCAR-4 ovarian 101% | SK-OV-3 ovarian 114% | IGROV1 ovarian 104% | OVCAR-3 ovarian 111% | HS 578T breast 102% | NCI/ADR-RES ovarian 100% | T-47D breast 95.6% | MDA-MB-435 melanoma 102% | SW-620 colon 102% | MCF7 breast 90.7% | HCT-116 colon 102% | HCC-2998 colon 115% | KM12 colon 102%

O=C(Nc1cccc(Cl)c1)Oc1c(Br)c(Br)c(Br)c(Br)c1Br
inactive: SR leukemia 107% | RPMI-8226 leukemia 73.2% | OVCAR-8 ovarian 88.9% | OVCAR-5 ovarian 102% | OVCAR-4 ovarian 95.4% | SK-OV-3 ovarian 62.6% | IGROV1 ovarian 107% | OVCAR-3 ovarian 88.5% | HS 578T breast 84.3% | NCI/ADR-RES ovarian 96.4% | BT-549 breast 79.5% | MDA-MB-435 melanoma 99.8% | SW-620 colon 102% | MCF7 breast 93.9% | HCT-116 colon 80.3% | HCC-2998 colon 94.7% | KM12 colon 106%

CN(C)Cc1c(-c2ccccc2)[nH]c2ccccc12
inactive: SR leukemia 95.6% | RPMI-8226 leukemia 85.7% | OVCAR-8 ovarian 102% | OVCAR-5 ovarian 96.1% | OVCAR-4 ovarian 117% | SK-OV-3 ovarian 81.7% | IGROV1 ovarian 110% | OVCAR-3 ovarian 103% | HS 578T breast 100% | NCI/ADR-RES ovarian 98.2% | BT-549 breast 75.3% | MDA-MB-435 melanoma 105% | SW-620 colon 99.6% | MCF7 breast 81.8% | HCT-116 colon 67.9% | HCC-2998 colon 98.2% | KM12 colon 96.7%

O=S(=O)(NCCCNc1nccc(-c2c(-c3ccccc3)nc3occn23)n1)c1ccc(Cl)cc1
inactive: SR leukemia 60.9% | RPMI-8226 leukemia 71.2% | OVCAR-8 ovarian 74.4% | OVCAR-5 ovarian 127% | OVCAR-4 ovarian 103% | SK-OV-3 ovarian 83% | IGROV1 ovarian 75.7% | OVCAR-3 ovarian 104% | HS 578T breast 96.7% | NCI/ADR-RES ovarian 87.8% | T-47D breast 58.9% | MDA-MB-435 melanoma 64.3% | SW-620 colon 108% | MCF7 breast 60.5% | HCT-116 colon 68.4% | KM12 colon 95.7%

O=C(O)CNC(=O)CN1C(=O)c2ccccc2C1=O
inactive: SR leukemia 102% | RPMI-8226 leukemia 101% | OVCAR-8 ovarian 94.4% | OVCAR-5 ovarian 101% | OVCAR-4 ovarian 115% | SK-OV-3 ovarian 90.7% | IGROV1 ovarian 107% | OVCAR-3 ovarian 116% | HS 578T breast 113% | NCI/ADR-RES ovarian 104% | BT-549 breast 89.5% | MDA-MB-435 melanoma 107% | SW-620 colon 105% | MCF7 breast 96.3% | HCT-116 colon 89.3% | HCC-2998 colon 106% | KM12 colon 115%

COc1ccc2nc(N=Nc3c(O)ccc4ccccc34)sc2c1
inactive: SR leukemia 16.6% | RPMI-8226 leukemia 38.1% | OVCAR-8 ovarian 24.3% | OVCAR-5 ovarian 55.3% | OVCAR-4 ovarian 28.3% | SK-OV-3 ovarian 38.2% | IGROV1 ovarian 22.4% | OVCAR-3 ovarian 34.9% | HS 578T breast 83% | BT-549 breast 53.3% | MDA-MB-435 melanoma 45.1% | SW-620 colon 35.8% | MCF7 breast 13.9% | HCT-116 colon 26.6% | HCC-2998 colon 45.9% | KM12 colon 32.3%
active: NCI/ADR-RES ovarian 9.35%

CN1C2CCC1CN(c1cnc(C(=O)Nc3cc(F)cc4cccnc34)cn1)C2
active: OVCAR-4 ovarian 8.7% | IGROV1 ovarian 6.34% | MCF7 breast 5.77%
inactive: SR leukemia 22.4% | RPMI-8226 leukemia 44.5% | OVCAR-8 ovarian 54.4% | OVCAR-5 ovarian 70.3% | SK-OV-3 ovarian 81.9% | OVCAR-3 ovarian 20.4% | HS 578T breast 54.6% | NCI/ADR-RES ovarian 42.1% | T-47D breast 36% | MDA-MB-435 melanoma 55.9% | SW-620 colon 36.2% | HCT-116 colon 18.8% | HCC-2998 colon 83.1% | KM12 colon 76.9%

COc1cc(NCC(O)CN(CC(C)C)CC(C)C)c2nc(C)ccc2c1 (configuration not stated)
active: MCF7 breast -11.4%
inactive: SR leukemia 102% | RPMI-8226 leukemia 99.4% | OVCAR-8 ovarian 87.2% | OVCAR-5 ovarian 122% | OVCAR-4 ovarian 40.2% | SK-OV-3 ovarian 75.2% | IGROV1 ovarian 86.9% | OVCAR-3 ovarian 53.2% | HS 578T breast 85.1% | NCI/ADR-RES ovarian 92% | BT-549 breast 90.9% | MDA-MB-435 melanoma 105% | SW-620 colon 92.7% | HCT-116 colon 97.3% | HCC-2998 colon 89.9% | KM12 colon 75.5%

c1ccc(-c2nn(-c3ccccc3)[n+](-c3ccccc3-c3ccccc3)n2)cc1
inactive: RPMI-8226 leukemia 15.3% | OVCAR-5 ovarian 37.1% | OVCAR-4 ovarian 22.3% | SK-OV-3 ovarian 36.5% | IGROV1 ovarian 30.9% | NCI/ADR-RES ovarian 93.1% | T-47D breast 19.2% | HCC-2998 colon 18.9%
active: SR leukemia 8.06% | OVCAR-8 ovarian -32.8% | OVCAR-3 ovarian 1.32% | HS 578T breast 9.51% | MDA-MB-435 melanoma 6.4% | MCF7 breast 8.29% | KM12 colon 9.9%

CC(=O)Nc1ccc(S(=O)(=O)NC2CCCCC2)cc1
inactive: SR leukemia 99% | RPMI-8226 leukemia 94.3% | OVCAR-8 ovarian 101% | OVCAR-5 ovarian 93.9% | OVCAR-4 ovarian 113% | SK-OV-3 ovarian 97.3% | IGROV1 ovarian 103% | OVCAR-3 ovarian 110% | HS 578T breast 92.7% | NCI/ADR-RES ovarian 99.7% | BT-549 breast 96.4% | MDA-MB-435 melanoma 105% | SW-620 colon 97.7% | MCF7 breast 96.9% | HCT-116 colon 103% | HCC-2998 colon 102% | KM12 colon 104%

O=C(/C=C\c1ccc(OCCCCCC[P+](c2ccccc2)(c2ccccc2)c2ccccc2)cc1)c1ccc2c(c1)OCCO2
active: SR leukemia -18.9% | RPMI-8226 leukemia -41.7% | OVCAR-8 ovarian 1.04% | OVCAR-4 ovarian -3.06% | SK-OV-3 ovarian -23.8% | IGROV1 ovarian 5.29% | OVCAR-3 ovarian -27% | HS 578T breast 7.53% | BT-549 breast -16.9% | MDA-MB-435 melanoma -29.8% | SW-620 colon -41.4% | MCF7 breast 5.09% | HCT-116 colon -73.1% | KM12 colon -76.4%
inactive: OVCAR-5 ovarian 13.9% | NCI/ADR-RES ovarian 78.1% | HCC-2998 colon 32.5%

COc1ccc(CNCCN2C(=O)c3ccc4c5c(ccc(c35)C2=O)C(=O)N(CCNCc2ccc(OC)cc2)C4=O)cc1
active: SR leukemia -29.4% | RPMI-8226 leukemia -35.2% | OVCAR-8 ovarian -67.3% | OVCAR-5 ovarian -72.7% | OVCAR-4 ovarian -99.5% | SK-OV-3 ovarian -68.1% | IGROV1 ovarian -58.4% | OVCAR-3 ovarian -95.5% | HS 578T breast -41.1% | NCI/ADR-RES ovarian -25.9% | T-47D breast -19% | MDA-MB-435 melanoma -71.4% | SW-620 colon -88% | MCF7 breast -79.2% | HCT-116 colon -72.4% | KM12 colon -81.8%

COC(=O)Nc1ccc(NC(=O)OC)cc1
inactive: SR leukemia 105% | RPMI-8226 leukemia 89.4% | OVCAR-8 ovarian 94.6% | OVCAR-5 ovarian 114% | OVCAR-4 ovarian 112% | SK-OV-3 ovarian 90.9% | IGROV1 ovarian 120% | OVCAR-3 ovarian 111% | HS 578T breast 102% | NCI/ADR-RES ovarian 104% | BT-549 breast 84.6% | MDA-MB-435 melanoma 101% | SW-620 colon 104% | MCF7 breast 92.1% | HCT-116 colon 83.9% | HCC-2998 colon 106% | KM12 colon 111%

Nc1ccccc1NC(=O)c1ccc(CN2CCC/C(=C\c3cccc(Cl)c3)C2=O)cc1
inactive: SR leukemia 10.4% | OVCAR-8 ovarian 10.2% | OVCAR-5 ovarian 36.7% | OVCAR-4 ovarian 33.7% | SK-OV-3 ovarian 13.1% | IGROV1 ovarian 17.8% | HS 578T breast 43.1% | T-47D breast 32.4% | SW-620 colon 23.9% | HCC-2998 colon 12.4%
active: RPMI-8226 leukemia -18.7% | OVCAR-3 ovarian 5.7% | NCI/ADR-RES ovarian 5% | MDA-MB-435 melanoma 3.87% | MCF7 breast 8.72% | HCT-116 colon 6.06% | KM12 colon 4.58%

COc1cccc2cc(-c3cc4ccccc4[nH]3)/c(=N/C(=S)Nc3ccc(C)cc3)oc12
inactive: SR leukemia 123% | RPMI-8226 leukemia 114% | OVCAR-8 ovarian 54% | OVCAR-5 ovarian 89.4% | OVCAR-4 ovarian 34.6% | SK-OV-3 ovarian 64.7% | IGROV1 ovarian 58.2% | OVCAR-3 ovarian 81.2% | HS 578T breast 14.1% | NCI/ADR-RES ovarian 50.8% | BT-549 breast 89.6% | MDA-MB-435 melanoma 85.1% | SW-620 colon 78% | MCF7 breast 74% | HCT-116 colon 49.3% | HCC-2998 colon 99.9% | KM12 colon 70.9%

COc1cc(NCCN(CC(C)C)C2CCCC2)c2ncccc2c1
inactive: SR leukemia 82.6% | RPMI-8226 leukemia 99.2% | OVCAR-8 ovarian 84.9% | OVCAR-5 ovarian 96.4% | OVCAR-4 ovarian 36.6% | SK-OV-3 ovarian 97.7% | IGROV1 ovarian 86.8% | OVCAR-3 ovarian 83.1% | HS 578T breast 84.2% | NCI/ADR-RES ovarian 86.6% | BT-549 breast 98.8% | MDA-MB-435 melanoma 111% | SW-620 colon 72.2% | MCF7 breast 42% | HCT-116 colon 63.4% | HCC-2998 colon 87.5% | KM12 colon 86.1%

Cc1cc(C)c(C=O)c(C)c1
inactive: SR leukemia 105% | RPMI-8226 leukemia 89.8% | OVCAR-8 ovarian 94.2% | OVCAR-5 ovarian 98.5% | OVCAR-4 ovarian 108% | SK-OV-3 ovarian 74.7% | IGROV1 ovarian 111% | OVCAR-3 ovarian 107% | HS 578T breast 104% | NCI/ADR-RES ovarian 107% | BT-549 breast 91.4% | MDA-MB-435 melanoma 103% | SW-620 colon 95% | MCF7 breast 106% | HCT-116 colon 83.1% | HCC-2998 colon 108% | KM12 colon 105%

C[C@]12C[C@H]1CC[C@]1(C)[C@@H]2CC[C@@]23C[C@H](CC[C@H]21)[C@@](O)(CO)C3
inactive: SR leukemia 63.3% | RPMI-8226 leukemia 95% | OVCAR-8 ovarian 102% | OVCAR-5 ovarian 92.9% | OVCAR-4 ovarian 110% | SK-OV-3 ovarian 113% | IGROV1 ovarian 104% | OVCAR-3 ovarian 111% | HS 578T breast 99.6% | NCI/ADR-RES ovarian 97.7% | BT-549 breast 77% | MDA-MB-435 melanoma 59.1% | SW-620 colon 109% | MCF7 breast 97.8% | HCC-2998 colon 103% | KM12 colon 96.5%
active: HCT-116 colon -71.4%
